In all, about 420,000 compounds went through this assay and about 50,000 (12%) were called active. Not shown: some 26% with an inconclusive outcome. For the sample, actives were picked, then their nearest neighbours and some compounds at random. Unmarked numbers belong to inactive results. Calls follow the shape of the dose curve; as a rule, active = well fitted inhibition curve with a large enough effect; inconclusive = small, poorly fitted or top-dose-only effect; inactive = flat fitted curve, though single readings scatter.
Experiment: qHTS for Inhibitors of human tyrosyl-DNA phosphodiesterase 1 (TDP1): qHTS in cells in presence of CPT; also: nearly all actives have a fitted effect of over 55% in size
Conditions: chicken DT40 Tdp1-/-;hTDP1 cells + 20 nM CPT, ATP luminescence, 48 h; series mostly up to 46.2 µM; activity change, negative = growth inhibition: at the top concentration
How it was run: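 Chicken DT40 Tdp1-/- cells stably complemented with human TDP1 were seeded at 400 cells/well in medium containing 20 nM camptothecin, exposed to pin-transferred compounds, and grown at 37 °C for at least 48 hr. Viability was read as ATP luminescence.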
With `CC(=O)Nc1ccc(NC(=O)CSc2nnc3c4cc(Br)ccc4n(C)c3n2)cc1` the “activity change, negative = growth inhibition” value was -12.3%. With `O=C1CC(c2c(F)cccc2Cl)C(n2cncn2)C(O)=C1C1NCCc2ccccc21` (configuration not stated) the “activity change, negative = growth inhibition” value was 1.98%. For `CC(C)Cn1cc(-c2cncc3nccn23)cn1`, the “activity change, negative = growth inhibition” value was 5.95%. For `CCc1ccccc1NC(=O)CSc1nnc(CCNC(=O)OC(C)(C)C)o1`, the “activity change, negative = growth inhibition” value was 4.67%. With `CCC(CC)C(=O)Nc1c2c(nn1-c1ccc(C)cc1)CS(=O)(=O)C2` the “activity change, negative = growth inhibition” value was -16.7%. In the case of `COc1ccc(-c2nnc(SCC(=O)Nc3ccccc3C)o2)cc1OC`, the “activity change, negative = growth inhibition” value is reported as -12.2%. With `CCOc1ccc(NC(=O)CCC(=O)NNC(=O)NC2CCCCC2)cc1` the “activity change, negative = growth inhibition” value was -25.9%. With `COCCN(Cc1cc2cc3c(cc2nc1Cl)OCO3)C(=O)c1cccc(C)c1` the Potency was 7.31 µM (active). For `COc1cc2c(cc1OC)C(/C=C/c1ccco1)=NCC2`, the Potency was 23.1 µM (active). With `CC(OC(=O)CNC(=O)c1cccc(F)c1)C(=O)NC1CCCCC1C` (configuration not stated) the “activity change, negative = growth inhibition” value was -0.171%. With `CCOCCn1ccc2c(OCC(=O)NCc3ccc(C)cc3)cccc2c1=O` the “activity change, negative = growth inhibition” value was -21.4%. For `CCCCN(C(=O)COc1ccc(NC(C)=O)cc1)C1CCS(=O)(=O)C1` (configuration not stated), the “activity change, negative = growth inhibition” value was -15.7%. For `OC(COCc1ccco1)CN1CCN(c2ccccc2)CC1` (configuration not stated), the “activity change, negative = growth inhibition” value was -6.96%. For `CC(C)C[C@@H]1COc2cc(N3CCC[C@@H]3CO)ccc2S(=O)(=O)N1`, the “activity change, negative = growth inhibition” value was -16.9%. With `COc1ccc(/C=C2\N=C3CCCN3C2=O)cc1` the “activity change, negative = growth inhibition” value was -10.1%. With `C[C@@H]1CN([C@H](C)CO)C(=O)c2cc(NC(=O)NC3CCCCC3)ccc2O[C@H]1CN(C)S(C)(=O)=O` the “activity change, negative = growth inhibition” value was 16.1%. For `Cc1ccc(C)c(NC(CC(=O)c2ccccc2)C(=O)OCC(=O)c2cccs2)c1` (configuration not stated), the Potency was 18.4 µM (active). With `Cc1cn(C)c(CC(=O)NCc2ccccc2)c1C(=O)O` the “activity change, negative = growth inhibition” value was -2.5%. In the case of `O=C(OCC(=O)N1CCOCC1)c1ccc2ccccc2c1`, the “activity change, negative = growth inhibition” value is reported as 1.63%. For `Cc1ccccc1-c1nc(SCC(=O)N(C)c2ccccc2)c2c(=O)n(C)c(=O)n(C)c2n1`, the Potency was 20.6 µM (active). For `COc1ccc(CCNC(=O)COc2cc(C)cc3oc(=O)c(C)c(C)c23)cc1OC`, the “activity change, negative = growth inhibition” value was 4.77%. In the case of `COc1ccc(N)c(C)c1`, the “activity change, negative = growth inhibition” value is reported as 5.04%. For `Cc1cc(=O)oc2cc(NC(=O)C(C)Oc3ccccc3)ccc12` (configuration not stated), the “activity change, negative = growth inhibition” value was -3.45%. With `Cn1c(C(=O)O)ccc1S(=O)(=O)N(Cc1ccccc1)Cc1ccccc1` the “activity change, negative = growth inhibition” value was -5.38%. For `Cc1ccc(NC(=O)CC2S/C(=N/N=C3\CCCc4ccccc43)NC2=O)cc1` (configuration not stated), the “activity change, negative = growth inhibition” value was -0.71%. With `C/C(=N\Nc1nc(N2CCOCC2)nc(N2CCOCC2)n1)c1ccc([N+](=O)[O-])cc1` the “activity change, negative = growth inhibition” value was 9.59%. In the case of `O=C(Nc1ccc(NC(=O)c2cccs2)cc1)c1ccc2ccccc2c1`, the “activity change, negative = growth inhibition” value is reported as -3.7%. In the case of `CC(=O)Nc1ccc(S(=O)(=O)N2CCC(C(=O)NC3CC3)CC2)cc1`, the “activity change, negative = growth inhibition” value is reported as 2.36%. In the case of `O=C(NCc1ccccc1Cl)C(=O)NCC1CCCN1S(=O)(=O)c1cccs1` (configuration not stated), the “activity change, negative = growth inhibition” value is reported as -14.6%. In the case of `C/C(=N\NC(=O)c1cccnc1)c1ccc(-n2ccnc2)cc1`, the “activity change, negative = growth inhibition” value is reported as 6.18%. With `CC(C)CC(CO)N1CCN(C(=O)c2ccc(Cl)cc2Cl)CCC1=O` (configuration not stated) the “activity change, negative = growth inhibition” value was -15.8%. For `Cc1nc2ccc(N)nc2nc1C`, the “activity change, negative = growth inhibition” value was 1.9%. With `Cc1ccc(C)c(NS(=O)(=O)c2c(C)[nH]c(C)c2C(=O)N2CCCCC2)c1` the “activity change, negative = growth inhibition” value was -4.6%. In the case of `O=C(CSc1nc(=O)n(Cc2cccnc2)c2c1CCC2)Nc1ccc(F)cc1F`, the “activity change, negative = growth inhibition” value is reported as -2.59%. For `O=C(c1ncn2c1c(=O)[nH]c1ccccc12)N1CCc2ccccc2C1`, the “activity change, negative = growth inhibition” value was -1.67%. In the case of `Cc1ccc(/C=C/C(=O)OCC(=O)NCc2ccc(Cl)cc2)o1`, the “activity change, negative = growth inhibition” value is reported as 1.25%. In the case of `O=C(Nc1ccc(NC(=O)c2ccccc2F)cc1)c1ccccc1F`, the “activity change, negative = growth inhibition” value is reported as -12.9%. With `COc1cc(OC)c(C2C=C(C(=O)O)Nc3ncnn32)cc1OC` (configuration not stated) the “activity change, negative = growth inhibition” value was 0.986%. In the case of `O=C(O)CSc1nccc2ccccc12`, the “activity change, negative = growth inhibition” value is reported as -1.02%. For `Cc1ccc(S(=O)(=O)N(C)C)cc1NC(=O)C1Cc2ccccc2CN1C(=O)c1ccco1` (configuration not stated), the “activity change, negative = growth inhibition” value was -0.982%. For `Cn1c(=O)n(Cc2ccco2)c(=N)c2c3c(sc21)CCCC3`, the “activity change, negative = growth inhibition” value was -26.4%. With `O=C(O)/C=C/c1ccc(S(=O)(=O)N2CCCCCC2)cc1` the “activity change, negative = growth inhibition” value was 9.25%. With `COc1ccc(C(=O)Nc2ccccc2C(=O)N/N=C/c2ccc(O)c(OC)c2)cc1` the Potency was 16.4 µM (active). In the case of `CC(NC(=O)CC1SC(N)=NC1=O)c1ccccc1` (configuration not stated), the “activity change, negative = growth inhibition” value is reported as -7.27%. In the case of `CC(=O)c1c(C)[nH]c(C(=O)Nc2cc(S(=O)(=O)N(C)C)ccc2C)c1C`, the “activity change, negative = growth inhibition” value is reported as -11.6%. For `CC(=O)Nc1cc(C(=O)N2CCc3c(Cl)cccc3C2)cc2ncn(CCc3ccccn3)c12`, the activity change, negative = growth inhibition was -10.1% [at 9.04 µM]. For `COc1ccccc1-n1nnnc1S(=O)(=O)Cc1ccc(Cl)cc1`, the Potency was 5.8 µM (active). For `CCCNC(=O)c1ccc2c(c1)ncn2-c1ccc(C)cc1C`, the Potency was 16.4 µM (active). In the case of `COc1ccc(-n2c(=O)[nH]c3cc(C(=O)NCCc4ccc(OC)c(OC)c4)ccc3c2=O)c(OC)c1`, the “activity change, negative = growth inhibition” value is reported as -11.1%. In the case of `COc1ccc(/C=C2/CCCc3ccccc3C2=O)cc1`, the Potency is reported as 5.8 µM (active). With `COc1ccccc1OCCNC(=O)C(CCSC)NC(=O)COc1ccccc1` (configuration not stated) the “activity change, negative = growth inhibition” value was -15.4%. With `O=C(O)C1=C[C@H](c2cccs2)C[C@H](OCCCCO)O1` the “activity change, negative = growth inhibition” value was 1.58%. For `CCOC(=O)N1CCN(C(=O)c2ccc3nc4cc(Cl)ccc4c(=O)n3c2)CC1`, the “activity change, negative = growth inhibition” value was -27.5%. For `Cc1cnc(C(=O)OCC(=O)Nc2ccc(Cl)cc2Cl)cn1`, the “activity change, negative = growth inhibition” value was -3.16%. For `OCCNc1ncnc2oc(-c3ccco3)c(-c3ccco3)c12`, the Potency was 12.6 µM (active). With `Cc1ccnc(Nc2nc3ccccc3s2)n1` the “activity change, negative = growth inhibition” value was -17.4%. With `O=C(COC(=O)c1ccccc1)c1ccc2c(c1)OCCO2` the “activity change, negative = growth inhibition” value was 4.32%. In the case of `CC(C)CCNC(=O)c1[nH]c(C(F)(F)F)nc1-c1ccccc1`, the “activity change, negative = growth inhibition” value is reported as -24.5%. In the case of `CNc1ncnc2ccc(-c3cccc(NS(C)(=O)=O)c3)cc12`, the Potency is reported as 11.6 µM (active). For `O=C(O)CC(CC(=O)N1CCOCC1)c1ccccc1` (configuration not stated), the “activity change, negative = growth inhibition” value was 3.43%. For `Cc1cc(O)c(C2(O)C(=O)Nc3ccccc32)cc1C` (configuration not stated), the “activity change, negative = growth inhibition” value was 5.24%. For `C[C@H]1CC[C@]2(O[C@@H](CCO)C[C@@H](O)[C@@H]2O)O1`, the “activity change, negative = growth inhibition” value was -12.3%.

From PubChem BioAssay AID686979 (National Center for Advancing Translational Sciences (NCATS), 2013)
% is scaled to controls: 0 for no effect and ±100 for the full control effect; potency is read from the fitted curve at half-maximal effect.
